An excerpt weighted towards active compounds, which were near 7.5% of everything screened.
FLuc counter: qHTS profiling assay for firefly luciferase inhibitor/activator using purifed enzyme and Km concentrations of substrates (counterscreen for miR-21 project); Luciferin 4-monooxygenase (Photinus pyralis), P08659; purified FLuc, Km substrates, luminescence inhibition; Potency, µM (top dose mostly 57.5 µM), for inactives: at the top dose activity change, negative = inhibition, hits mostly inhibitors; 360,000 compounds, 6.9% hits; AID 588342, 2011;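 further: plate controls were vehicle for no effect and reference inhibitor for full effect; nearly all actives have a fitted effect of over 55% in size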
Target sequence (P08659 whole entry, looked up): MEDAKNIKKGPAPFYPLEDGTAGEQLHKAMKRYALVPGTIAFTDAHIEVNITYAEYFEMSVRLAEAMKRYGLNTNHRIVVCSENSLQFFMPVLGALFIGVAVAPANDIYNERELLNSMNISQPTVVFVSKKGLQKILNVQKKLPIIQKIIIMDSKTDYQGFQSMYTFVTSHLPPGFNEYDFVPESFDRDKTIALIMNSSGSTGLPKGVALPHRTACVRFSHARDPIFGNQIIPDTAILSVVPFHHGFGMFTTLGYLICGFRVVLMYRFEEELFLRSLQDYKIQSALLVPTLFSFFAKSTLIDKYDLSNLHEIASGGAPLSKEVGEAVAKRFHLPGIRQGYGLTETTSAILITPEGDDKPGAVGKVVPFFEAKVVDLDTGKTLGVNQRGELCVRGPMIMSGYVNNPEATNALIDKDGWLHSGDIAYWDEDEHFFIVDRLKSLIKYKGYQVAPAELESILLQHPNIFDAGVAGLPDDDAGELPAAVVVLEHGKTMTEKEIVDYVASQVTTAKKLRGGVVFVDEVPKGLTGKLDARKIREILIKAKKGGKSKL
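Purified P. pyralis luciferase, 10 nM final, with Km-level 10 uM D-luciferin and 10 uM ATP in 50 mM Tris acetate pH 7.5, 10 mM Mg acetate, 0.01% Tween-20, 0.05% BSA; 6-point qHTS titration about 60 µM downward; luminescence read.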
Rab9 prom act: qHTS Assay for Rab9 Promoter Activators. Huh7 Rab9 promoter-luciferase reporter, luminescence, 24 h. Potency, µM (series often up to 9.22 µM), inactives show top-dose activation, negative = inhibition, most hits filed as activators. 320,000 compounds, 2.8% hits; further: % of control where 0% means no effect; nearly all actives have a fitted effect of over 60% in size
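Huh7 cells stably carrying a Rab9 promoter-luciferase reporter, 1500 cells per well in OP-MEM I with 10% FBS, treated with compound 24 hours at 37C. Luciferase activity read by luminescence after 10 minutes with Amplite reagent.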
ELG1 genotoxic: qHTS screen for small molecules that induce genotoxicity in human embryonic kidney (HEK293T) cells expressing luciferase-tagged ELG1; Potency, µM (series often up to 46 µM), inactives show at the top dose activity change, positive = activation, most hits filed as activators; AID 504466, 2011; HEK293T ELG1-luciferase reporter, luminescence, 16 h; 330,000 compounds, 1.3% hits; further: % of control where 0% means no effect; nearly all actives have a fitted effect of over 60% in size
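Cells (2,000/well) expressing the ELG1-luciferase fusion are dosed by pin tool and kept 16 hr at 37 °C, 5% CO2. Signal comes from ONE-Glo luciferase reagent after 30 min at room temperature.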
SMN2 splice enh: qHTS Assay for Enhancers of SMN2 Splice Variant Expression. 210,000 compounds, 2.8% hits. Potency, µM (doses to about 46.1 µM), without a hit: at the top dose activity change, positive = activation, most hits filed as activators. HEK293 SMN2-luciferase splicing reporter, luminescence, 30-36 h; further: % of control where 0% means no effect; nearly all actives have a fitted effect of over 55% in size
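HEK293 cells carry an SMN2 minigene-luciferase reporter in which exon 7 inclusion puts luciferase in frame. Cells were seeded at 2000 cells/well, attached for 10-12 hours, then exposed to compounds for 30-36 hours at 37C before ONE-Glo luminescence.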
NPC1 promoter act: qHTS Assay for NPC1 Promoter Activators; Huh7 NPC1 promoter luciferase reporter, 24 h; 320,000 compounds, 2.4% hits; Potency, µM (top dose mostly 9.22 µM), for the others: at the highest dose activation, most hits filed as activators; further: % of control where 0% means no effect; nearly all actives have a fitted effect of over 60% in size
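Luciferase expression driven by the NPC1 promoter was measured in stably transfected Huh7 cells after a 24 h compound incubation, using a luciferase reagent and a luminescence read.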
Starred values were filed as active, the others as inactive; ? = inconclusive; . = not tested or not shown. The call rests on the fitted dose curve; in most records, active means well fitted curve in the direction sought with a large enough effect; inconclusive means small, poorly fitted or top-dose-only effect, or another doubt; inactive means no such curve, though single readings can be large; an effect the other way counts as inactive or inconclusive. Potency means the concentration at half of the fitted maximal effect.

SMILES | FLuc counter | Rab9 prom act | ELG1 genotoxic | SMN2 splice enh | NPC1 promoter act
O=C(O)C1CC=CCC1C(=O)Nc1cccc(Cl)c1Cl (configuration not stated) | -0.3% | 10.2% | 0.8% | . | -1.1%
Brc1ccc(Cn2c(-c3ccc(Br)o3)nc3ccccc32)o1 | 19µM* | 10.8% | 4.9% | 18.6% | 13.3%
CN(Cc1cc(-c2ccccc2)on1)C(=O)c1cc(COc2c(F)cccc2F)on1 | 23.9µM* | 2.51µM* | 16.2% | . | 23.7%
c1cc(N2CCCC2)ccc1C(c1nnnn1C1CCCCC1)N1CCOCC1 (configuration not stated) | -2.2% | 11.8% | 1.8% | . | 11.2%
COc1cccc(-c2cc(=O)c3ccc(OC)cc3o2)c1 | . | . | . | 12.6µM* | .
O=C(Cc1ccccc1[N+](=O)[O-])OCN1C(=O)c2ccccc2C1=O | 9.53µM* | 10.2% | 5.3% | . | -9.6%
COc1cc(-c2nnn(Cc3ccccc3C)n2)cc(OC)c1OC | 0.7% | 3.6% | 5.7% | . | -5.2%
COc1ccc2nc(-n3c(O)c(C4=c5ccccc5=NC4=O)[nH]c3=S)sc2c1 | 10.7µM* | -5.0% | -1.0% | -11.0% | -2.6%
Cc1cc(Nc2ccc(Br)cc2)nc(C)n1 | 21.3µM* | . | . | . | .
CCOC(=O)c1cc(NC(=O)c2cnccn2)cc(C(=O)OCC)c1 | 3.1% | -4.5% | 0.6% | 2.8% | 0.1%
Nc1[nH]n2c(=O)cc(-c3ccccc3)nc2c1N=Nc1ccc(S(N)(=O)=O)cc1 | 9.53µM* | -15.3% | -0.3% | . | -3.3%
CCOC(=O)/C=C/c1cnn(-c2ccccc2)c1 | 15.1µM* | ? | ? | . | ?
O=C(CSc1ncccn1)Nc1ccc2c(c1)CCC2 | 21.3µM* | 23.3% | 3.9% | . | -5.2%
COc1cccc(Nc2nc(-c3sc(NC(=O)c4ccccc4)nc3C)cs2)c1 | 19µM* | -0.7% | -6.8% | -58.5% | 0.0%
O=C1NC(=S)S/C1=C/c1ccc(Oc2cnccn2)cc1 | 21.3µM* | ? | 2.4% | 1.4% | 14.9%
Cc1c(C)c2ccc(OCC(=O)Nc3ccccn3)cc2oc1=O | 0.338µM* | 3.55µM* | 0.461µM* | . | 0.891µM*
N#CC1=C(Nc2ccc(Br)cc2)CCC1 | -22.3% | 6.9% | ? | . | -0.5%
CS(=O)(=O)N1CCN(c2ccc(NC(=O)c3ccc([N+](=O)[O-])o3)cc2)CC1 | -16.3% | 2.24µM* | ? | . | ?
Cc1ccc(NC(=O)c2cccc(C(=O)Nc3ccc(C)c(C)c3)n2)cc1C | ? | 10.4% | -4.3% | . | 0.4%
CC1CCN(c2ccc(NC(=O)c3ccc([N+](=O)[O-])o3)cc2)CC1 | 1.07µM* | 2µM* | 3.66µM* | . | ?
O=C1NC(c2ccccc2Cl)=N/C1=C/c1ccco1 | 0.301µM* | ? | ? | . | 8.8%
CN(C)S(=O)(=O)N1CCC(Oc2ccc(C(=O)NCC(C)(C)CO)cc2)CC1 | 4.9% | -6.4% | -0.3% | . | -5.3%
C/C(=N/Nc1ccccc1[N+](=O)[O-])c1ccc(C)c([N+](=O)[O-])c1 | -1.1% | ? | 9.1% | . | 3.16µM*
CCCCSCCCNC(=O)c1c[nH]c2ccc(S(=O)(=O)Nc3cccc(OC)c3)cc2c1=O | -17.9% | . | . | . | .
Cc1cc(C)c(CN2CCN(C(=O)Cn3cnc4c(OCc5ccccc5)ncnc43)CC2)c(C)c1 | . | . | 1.1% | . | .
SMILES | FLuc counter | Rab9 prom act | ELG1 genotoxic | SMN2 splice enh | NPC1 promoter act
COc1ccc(-c2nnc(SC(C)C(=O)Nc3ccc4c(c3)OCCO4)o2)cc1 (configuration not stated) | ? | ? | 5.8µM* | 17.8µM* | 18.1%
Cn1cnc(S(=O)(=O)NC2CCN(Cc3c(F)cccc3Cl)CC2)c1 | -2.6% | 5.0% | 4.1% | . | -5.6%
CSc1ccccc1OCc1cc(C(=O)N[C@H]2CCCCNC2=O)no1 | 10.7µM* | 3.55µM* | ? | . | 2.82µM*
COc1ccc(/C=C(\C#N)C(=O)Nc2cccc(C)n2)cc1 | 0.953µM* | 4.8% | 2.1% | . | 0.5%
O=C(Nc1cccnc1)c1cc(-c2ccc(Cl)c(Cl)c2)on1 | ? | -1.7% | 22.9% | . | -3.2%
CCOc1ccc(CCNC(=O)c2ccc(CS(=O)Cc3ccc(Cl)cc3)o2)cc1OCC (configuration not stated) | 0.6% | -0.3% | -14.0% | . | 1.1%
O=C(CNc1ccc2ccccc2c1)N/N=C/c1ccccn1 | -4.3% | -5.6% | -2.5% | . | 3.7%
CSc1nc2ccc(NC(=O)C3=NN(c4ccccc4)C(=O)CC3)cc2s1 | 19µM* | -0.1% | 0.4% | ? | 6.2%
CCOC(=O)C(C)Sc1nc(-c2ccccc2)ccc1C#N (configuration not stated) | -15.8% | . | . | 18.4% | .
COc1ccc2nc(-c3ccco3)c(-c3ccco3)nc2c1 | 2.69µM* | ? | ? | 5.3% | 17.8%
CC(C)(C)c1ccc(C(=O)NCc2nnc(SCC(=O)NC3CCCC3)o2)cc1 | ? | 1.8% | -1.2% | . | 1.9%
NC(=O)C[n+]1ccc(/C=N/O)cc1 | -2.4% | 1.2% | 1.7% | 0.1% | -6.0%
C/C(=N\OC(=O)c1ccc(Cl)cc1)c1nccs1 | 0.477µM* | 0.6% | 1.0% | -18.9% | 0.7%
Cc1ccc(/C=C/C(=O)Nc2ncc(C)s2)o1 | 1.9µM* | 2.82µM* | ? | 3.16µM* | 3.55µM*
Cc1cccc(-n2c(C)n[nH]c2=S)c1C | -1.3% | . | . | -0.6% | .
COc1ccc(NC(=O)c2noc3c2CCCCC3)cc1 | 12µM* | ? | ? | 7.94µM* | 1.41µM*
Clc1ccc(CN=C2Nc3ccccc3CS2)cc1 | 6.01µM* | 2.24µM* | ? | 12.6µM* | 3.16µM*
Cc1cc(/C=C2/NC(=O)NC2=O)c(C)n1-c1ccncc1 | -12.4% | 2.9% | -8.2% | -3.7% | 0.7%
O=C(Nc1ccc(Cl)cn1)c1cccc(S(=O)(=O)N2CCCC2)c1 | 0.7% | 12.3% | -8.3% | . | 1.6%
Nn1c(SCC(=O)N2CCc3ccccc3C2)nnc1-c1cccs1 | -2.6% | 5.2% | 0.8% | . | 0.7%
Cc1ccc2c(C)ccc(O)c2n1 | -1.3% | 7.2% | 15.3% | 4.4% | 7.5%
CCOC(=O)c1cnc(Nc2ccccc2)nc1C(F)(F)F | 23.9µM* | 16.9% | 19.2% | . | 24.7%
Cc1ccc(C(=O)Nc2ccc(F)cc2)o1 | ? | 25.6% | 12.9% | 9.2% | 22.7%
Cn1c(=O)n(Cc2ccccc2F)c(=O)c2c1nc1n2CCN1Cc1ccco1 | -1.9% | -0.7% | 3.2% | -48.1% | -6.1%
